Results published in PubChem BioAssay (NCATS).
Records with an inconclusive call do not appear. Active and inactive are the calls of the source. The call rests on the fitted dose curve; in most records, active means well fitted curve in the direction sought with a large enough effect; inconclusive means small, poorly fitted or top-dose-only effect, or another doubt; inactive means no such curve, though single readings can be large; an effect the other way counts as inactive or inconclusive.

Columns and labels:
KB-3-1 = test: Cytotoxic Profiling of Annotated Libraries Using Quantitative High-Throughput Screening (AID 1296008); conditions: Five cell lines viability, CellTiter-Glo ATP luminescence, 48-72 h; max response: hits give low values; further: nearly all actives have a fitted effect of over 60% in size
How it was run: (§1)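 Compounds were pin-transferred onto cells and incubated 48 or 72 hr at 37 degree Celsius, 95% humidity. CellTiter-Glo was added, plates sat 10 min at room temperature, then ATP-coupled luminescence was imaged as the viability read-out.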

NIH3T3 = test: as above; conditions: Five cell lines viability, CellTiter-Glo ATP luminescence, 48-72 h; max response: hits give low values
How it was run: as §1

C33A = test: Primary qHTS to identify gynecologic anti-cancer compounds using libraries of approved drugs and bioactive compounds (AID 1345084); conditions: Gynecologic cancer cell panel viability, ATPlite luminescence, 48 h; series mostly up to 57.5 µM; further: nearly all actives have a fitted effect of over 55% in size
How it was run: (§2)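 Cells, 1,000 per well, plated 16 h, then exposed 48 h at 37 C to compounds. Viability by ATPlite luminescence after 15 min at room temperature.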

CAOV3 = test: as above; conditions: Gynecologic cancer cell panel viability, ATPlite luminescence, 48 h; series mostly up to 57.5 µM
How it was run: as §2

CASKI = test: as above; conditions: Gynecologic cancer cell panel viability, ATPlite luminescence, 48 h; series mostly up to 57.5 µM
How it was run: as §2

Es-2 = test: as above; conditions: Gynecologic cancer cell panel viability, ATPlite luminescence, 48 h; series mostly up to 57.5 µM
How it was run: as §2

HeLa = test: as above; conditions: Gynecologic cancer cell panel viability, ATPlite luminescence, 48 h; series mostly up to 57.5 µM
How it was run: as §2

Hek293T = test: as above; conditions: Gynecologic cancer cell panel viability, ATPlite luminescence, 48 h, control line for the selectivity index; series mostly up to 57.5 µM
How it was run: as §2

JEG-3 = test: as above; conditions: Gynecologic cancer cell panel viability, ATPlite luminescence, 48 h; series mostly up to 57.5 µM
How it was run: as §2

OV90 = test: as above; conditions: Gynecologic cancer cell panel viability, ATPlite luminescence, 48 h; series mostly up to 57.5 µM
How it was run: as §2
On the % scale 0 is the no-effect control and ±100 the full control effect; potency means the concentration at half of the fitted maximal effect.

CC(C)=CCC[C@](C)(O[C@@H]1O[C@H](CO)[C@@H](O)[C@H](O)[C@H]1O)[C@H]1CC[C@]2(C)[C@@H]1[C@H](O)CC1[C@@]3(C)CC[C@H](O)C(C)(C)C3[C@@H](O[C@@H]3O[C@H](CO)[C@@H](O)[C@H](O)[C@H]3O[C@@H]3OC[C@@H](O)[C@H](O)[C@H]3O)C[C@]12C (stereo not given in full)
inactive: max response (KB-3-1) -9.18% | max response (NIH3T3) -2.19% | activity change, negative = cytotoxicity (C33A) -5.13% [at 11.6 µM] | activity change, negative = cytotoxicity (CAOV3) 0.415% [at 11.6 µM] | activity change, negative = cytotoxicity (CASKI) -3.01% [at 11.6 µM] | activity change, negative = cytotoxicity (Es-2) 3.44% [at 11.6 µM] | activity change, negative = cytotoxicity (HeLa) 9.51% [at 11.6 µM] | activity change, negative = cytotoxicity (Hek293T) -2.61% [at 11.6 µM] | activity change, negative = cytotoxicity (JEG-3) -16.8% [at 11.6 µM] | activity change, negative = cytotoxicity (OV90) -3.26% [at 11.6 µM]

C/C=C(\C)C(=O)OCC1OC(OC2OC(COC(=O)/C(C)=C/C)C(OC3OC(CO)C(OC(=O)/C(C)=C/C)C(OC(=O)/C(C)=C/C)C3O)C(O)C2O)C(O)C(O)C1OC1OC(CO)C(OC(=O)/C(C)=C/C)C(OC(=O)/C(C)=C/C)C1O (stereo not given)
inactive: max response (KB-3-1) -4.08% | max response (NIH3T3) -26.7% | activity change, negative = cytotoxicity (C33A) -2.64% [at 11.6 µM] | activity change, negative = cytotoxicity (CAOV3) -7.6% [at 11.6 µM] | activity change, negative = cytotoxicity (CASKI) 2.92% [at 11.6 µM] | activity change, negative = cytotoxicity (Es-2) 9.5% [at 11.6 µM] | activity change, negative = cytotoxicity (HeLa) 29.5% [at 11.6 µM] | activity change, negative = cytotoxicity (Hek293T) -1.84% [at 11.6 µM] | activity change, negative = cytotoxicity (JEG-3) -2.52% [at 11.6 µM] | activity change, negative = cytotoxicity (OV90) -3.76% [at 11.6 µM]

C/C=C/C=C/C=C/C(=O)OC1C=C(C=O)C(O)(C(=O)O)C2(C)CCCC(C)(C)C12 (stereo not given)
inactive: max response (KB-3-1) 7.06% | max response (NIH3T3) 3.49% | Potency (C33A) | Potency (CAOV3) | Potency (CASKI) | Potency (Es-2) | Potency (HeLa) | Potency (Hek293T) | Potency (JEG-3) | Potency (OV90)

NC(=O)[C@H](O[C@@H]1O[C@H](CO)[C@@H](O)[C@H](O)[C@H]1O)c1ccccc1
inactive: outcome (KB-3-1) | max response (NIH3T3) 4.94% | Potency (C33A) | Potency (CAOV3) | Potency (CASKI) | Potency (Es-2) | Potency (HeLa) | Potency (Hek293T) | Potency (JEG-3) | Potency (OV90)

CC(=O)c1ccc(O[C@@H]2O[C@H](CO)[C@@H](O)[C@H](O)[C@H]2O)cc1
inactive: max response (KB-3-1) 2.85% | max response (NIH3T3) -22.7% | Potency (C33A) | Potency (CAOV3) | Potency (CASKI) | Potency (Es-2) | Potency (HeLa) | Potency (Hek293T) | Potency (JEG-3) | Potency (OV90)

CC(C)C(CO)Nc1nc(Nc2ccc(C(=O)O)c(Cl)c2)c2ncn(C(C)C)c2n1 (stereo not given)
inactive: max response (KB-3-1) 1.82% | max response (NIH3T3) -3.63% | Potency (C33A) | Potency (CAOV3) | Potency (CASKI) | Potency (Es-2) | Potency (HeLa) | Potency (Hek293T) | Potency (JEG-3) | Potency (OV90)

C/C=C/c1ccc2oc(-c3ccc(O)c(OC)c3)c(C)c2c1
inactive: max response (KB-3-1) 6.52% | max response (NIH3T3) -2.29% | Potency (C33A) | Potency (CAOV3) | Potency (CASKI) | Potency (Es-2) | Potency (HeLa) | Potency (Hek293T) | Potency (JEG-3)
active: Potency (OV90) 20 µM

CC(=O)C1=C(C)N(c2cccc(C(F)(F)F)c2)C(=O)N[C@H]1c1ccc(C#N)nc1
inactive: max response (KB-3-1) 1.77% | max response (NIH3T3) -21.8% | activity change, negative = cytotoxicity (C33A) 16.9% [at 11.6 µM] | activity change, negative = cytotoxicity (CAOV3) 8.36% [at 11.6 µM] | activity change, negative = cytotoxicity (CASKI) 11.8% [at 11.6 µM] | activity change, negative = cytotoxicity (Es-2) 6.68% [at 11.6 µM] | activity change, negative = cytotoxicity (HeLa) 11% [at 11.6 µM] | activity change, negative = cytotoxicity (Hek293T) -1.04% [at 11.6 µM] | activity change, negative = cytotoxicity (JEG-3) -3.38% [at 11.6 µM] | activity change, negative = cytotoxicity (OV90) 5.76% [at 11.6 µM]

CC1(C)CCC2(C(=O)OC3OC(CO)C(O)C(O)C3O)CCC3(C)C(=CCC4C5(C)CCC(O)C(C)(C(=O)O)C5CCC43C)C2C1O (stereo not given)
inactive: max response (KB-3-1) 1.65% | max response (NIH3T3) 0.934% | Potency (C33A) | Potency (CAOV3) | Potency (CASKI) | Potency (Es-2) | Potency (HeLa) | Potency (Hek293T) | Potency (JEG-3) | Potency (OV90)

O=C1CC2(CCCC2)[C@H](O)C(=O)N1CCCCN1CCN(c2ncccn2)CC1
inactive: max response (KB-3-1) -7.77% | max response (NIH3T3) -13.6% | Potency (C33A) | Potency (CAOV3) | Potency (CASKI) | Potency (Es-2) | Potency (HeLa) | Potency (Hek293T) | Potency (JEG-3) | Potency (OV90)

COc1cc2ncnc(Nc3ccc(O)cc3)c2cc1OC
inactive: max response (KB-3-1) 3.01% | max response (NIH3T3) 2.24% | Potency (C33A) | Potency (CAOV3) | Potency (CASKI) | Potency (Es-2) | Potency (HeLa) | Potency (Hek293T) | Potency (JEG-3) | Potency (OV90)

CC[C@@](C)(Nc1ccnc(-c2c[nH]c3ncccc23)n1)C(=O)NCC(F)(F)F
inactive: outcome (KB-3-1) | Potency (C33A) | Potency (CAOV3) | Potency (CASKI) | Potency (Es-2) | Potency (HeLa) | Potency (Hek293T) | Potency (JEG-3) | Potency (OV90)
active: Potency (NIH3T3) 14.6 µM

CC1C(=O)CC2C3CCC(C(=O)O)C12CC3(C)CO (stereo not given)
inactive: max response (KB-3-1) 0.285% | max response (NIH3T3) -4.76% | Potency (C33A) | Potency (CAOV3) | Potency (CASKI) | Potency (Es-2) | Potency (HeLa) | Potency (Hek293T) | Potency (JEG-3) | Potency (OV90)

CC1=CC(=O)[C@H]2C(C)(C)CCC[C@]2(C)[C@@]1(O)CO
inactive: max response (KB-3-1) 7.19% | max response (NIH3T3) 3.55% | Potency (C33A) | Potency (CAOV3) | Potency (CASKI) | Potency (Es-2) | Potency (HeLa) | Potency (Hek293T) | Potency (JEG-3) | Potency (OV90)

Nc1nc2c(c(=O)[nH]1)C[C@@H](CCc1ccc(C(=O)N[C@@H](CCC(=O)O)C(=O)O)cc1)CN2
active: Potency (KB-3-1) 58 nM | Potency (NIH3T3) 0.103 µM | Potency (C33A) 631 nM | Potency (CASKI) 282 nM | Potency (Es-2) 282 nM | Potency (HeLa) 282 nM | Potency (Hek293T) 316 nM | Potency (JEG-3) 10 µM | Potency (OV90) 0.501 µM
inactive: Potency (CAOV3)
